Many of the other results were omitted from the sample, so hits are more common in it than they were.
Dicer inh: human Dicer pre-microRNA cleavage inhibition; Q9UPY3; cat-ELCCA pre-miR-21 Dicer processing, chemiluminescence; stronger effect = higher value; z-score at 25 µM; 6% of 47,000 active; in the data active means z-score above about 3, passing the limit was not always enough;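 further: plate controls were vehicle for no effect and no enzyme for full effect; higher signal means more uncleaved substrate so more Dicer inhibition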
Starred values were filed as active, the others as inactive.

SMILES | Dicer inh
COc1ccc(C2CC(=O)C3=C(C2)NC(C)=C(C(=O)OC(C)C)C3c2ccc(OC)c(OC)c2)cc1 (stereo not given) | 1.9
CNC(=S)N/N=C(/N)c1ccccn1 | 4.3*
CCOC(=O)NNC1(C#N)CCSC1 (stereo not given) | 1.7
O=C(O)CNC(=O)/C=C/c1ccccc1 | -0.57
Cc1cccc(-c2nc(-c3ccc(N4CCN(c5ccc(C(F)(F)F)cn5)CC4)nc3)no2)c1 | -0.95
O=C(CSc1nccc(C(F)(F)F)n1)Nc1ccc(Br)cc1 | -1.1
Cc1cc(C(F)(F)F)nc2c([N+](=O)[O-])c(C(C)(C)C)nn12 | 0.7
CCOc1cc(N2CCOCC2)c(OCC)cc1NS(=O)(=O)C(C)C | 1.4
N#Cc1ccc(C2NC(=O)c3ccccc3N2)cc1 (stereo not given) | -1.5
Cc1ccc(NC(=O)CC#N)cc1Cl | -2
CCOC(=O)C1=C(C)NC2=C(C(=O)CC(c3ccc(OC)cc3)C2)C1c1ccc(O)c(OC)c1 (stereo not given) | -0.1
Clc1cccc(Cl)c1CSc1nc2ccccc2n2cccc12 | -0.6
O=C1c2ccccc2C(=O)C1(c1ccccc1)[N+](=O)[O-] | 3.1*
CCOC(=O)C1=C(C)NC2=C(C(=O)CC(c3cccs3)C2)C1c1ccc(F)cc1 (stereo not given) | -0.12
CSc1nc2ccccc2c(=O)n1CC(=O)C(C)(C)C | 1.5
CC(C)(C)c1ccc(NC(=O)Oc2ccccc2N2CCOCC2)cc1 | -0.14
Nc1ccc(-c2nc3ccc(-c4nc5ccc(N)cc5[nH]4)cc3[nH]2)cc1 | 2.1
COC(=O)C1=C(C)NC2=C(C(=O)CCC2)C1c1cc([N+](=O)[O-])c(C)s1 (stereo not given) | -1.9
CCOC(=O)C(C)c1nc2ccccc2[nH]c1=O (stereo not given) | 3
CCCCNc1c([N+](=O)[O-])c(=O)sc2ccccc12 | 7*
CSC(=CC(=O)c1ccc(Oc2ccc(Cl)cc2Cl)cc1)SC | 1.3
Cc1cc(=O)[nH]c(SCC(=O)c2ccc(F)cc2)n1 | 1.7
c1ccc(-c2nnc(-c3ccccn3)n2-c2ccccn2)nc1 | 0.75
COc1ccc(N=Nc2c(O)c(O)cc3ccccc23)cc1 | 2.3
CC1CN(Cc2ccc3c(c2)OCO3)C(=O)C(=O)N1Cc1ccc2c(c1)OCO2 (stereo not given) | 2.5
SMILES | Dicer inh
O=C(CSc1nc(-c2cccs2)cc(C(F)(F)F)n1)NC1CCCC1 | 1.3
Cn1c(=O)n(C)c2cc(S(=O)(=O)N3CCCC3)ccc21 | 3.5*
CCNc1[nH]c(=S)nc2c1cnn2-c1ccccc1 | -0.66
CC12CCC(c3c1nn(-c1ccccc1)c3C(F)(F)F)C2(C)C (stereo not given) | 0.08
c1coc(CNc2nc3ccccc3n2CCN2CCCCC2)c1 | 6.1*
O=[N+]([O-])c1cc(-c2cnc3ccccc3n2)ccc1Sc1ccc(Cl)cc1 | -0.9
CC1(C)CC(=O)C(C=Nc2ccc(F)cc2F)=C(O)C1 | 7.5
CC(C)(C)c1cc2nc(-c3ccccc3)cc(=O)n2[nH]1 | -1.1
CC(Oc1ccc(Cl)cc1Cl)C(=O)NNC(=S)Nc1ccccc1 (stereo not given) | 0.74
Cc1cc(C)c(C(=O)Nc2ccccc2)c(CC(C)(C)C(=O)O)c1 | 4.7*
O=c1[nH]cnc2c1nnn2Cc1ccccc1Cl | -1.5
Cc1ncc(CSCC(=O)Nc2cc(C(F)(F)F)cc(C(F)(F)F)c2)c(CO)c1O | -0.58
Cc1ccc(N2CC(=O)N(/N=C/c3ccncc3)CC2=O)cc1 | 0.42
Cc1ccc(CSc2n[nH]c(=O)n2-c2ccc(C(C)(C)C)cc2)cc1 | -1
Cc1c(N2C(=O)c3cccc4cccc(c34)C2=O)c(=O)n(-c2ccccc2)n1C | 4.4*
CCOC(=O)c1c(OC)cccc1OC | -0.77
CC1(C)CC(=O)C2=C(C1)Nc1ccccc1NC2c1ccc2c(c1)OCO2 (stereo not given) | -0.62
COc1cccc2c1OC(c1ccncc1)N1N=C(c3cc(C)ccc3O)CC21 (stereo not given) | 2.5
O=C(COc1ccc(Cl)cc1)Nc1ccc(Cl)cn1 | 0.71
CCOC(=O)c1c(NC(=O)Nc2ccccc2)nc(SC)n1-c1ccccc1OC | -1.1
NC(=O)NC(=S)NC(=O)c1ccccc1Cl | -2.3
COc1ccc(CNCc2ccc3c(c2)OCO3)cc1OC | -0.8
O=C(O)COc1ccc(/C=C/c2nc(-c3ccccc3O)n(-c3ccccc3)n2)cc1 | 1.3
CCNc1[nH]c(=S)nc2sc3c(c12)CCN(C)C3 | -1.8
Cc1cc(Oc2ncccc2[N+](=O)[O-])c2c(Cl)ccc(C)c2n1 | -0.45
SMILES | Dicer inh
Cc1cccc(C)c1OCCn1cncn1 | 3.3*
CCOc1cc(CNCCO)cc(Cl)c1OCc1cccs1 | -0.58
Cc1cc(N/C=C2\C(=O)c3c(sc(C)c3C)N(C)S2(=O)=O)nc(C)n1 | 3.6*
COC(OC)c1ccc(C#N)c(SCC(=O)c2ccc(C)cc2)n1 | -2.5
CC1(C)Cc2c(sc(NC(=O)CN3C(=O)C4CC=C(Cl)CC4C3=O)c2C#N)CO1 (stereo not given) | 4.8*
CCCC1=C(C(=O)OCC)C(c2ccccc2F)n2c(nc3ccccc32)N1 (stereo not given) | 0.12
O=C(Nc1ccccc1)Oc1cccc(F)c1OC(=O)Nc1ccccc1 | 3.4*
